The record followed here is PubChem BioAssay.

SMILES strings stand for the structures. For some of these results: Potency and affinity values are given separately. Activity calls are given as the source filed them.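 Rule for the calls, unless noted: active = primary screen active and over 50% activation in each of two duplicate runs; inactive = the rest.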

Assay [1] relates to TRPC4 beta (transient receptor potential cation channel C4), mouse. The assay can be described thus: activators of mouse TRPC4 channel, confirmation, cell-based, Fluo4 calcium, HEK293 TRPC4beta/mu-opioid, duplicates, 10 µM (AID 2426;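 active = fluorescence ratio normalized to control raised more than 50% in primary screen plus both repeat runs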;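 for activation: percent rise of integrated ratio over buffer wells lacking compound which define 0%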). The conditions noted are these: Fluo4 calcium fluorescence, at 10 µM; active compounds read high.
The test system of assay [2] is transient receptor potential cation channel C4 beta (TRPC4), mouse. Put plainly: activators of mouse TRPC4 channel, confirmation, cell-based, second round, Fluo4, HEK293 TRPC4beta/mu-opioid, 1 µM (AID 2461). The following applies: Fluo4 calcium fluorescence, at 1 µM; active compounds read high.
Assay [3] has as its system TRPC4 (transient receptor potential cation channel C4 beta), mouse. The assay can be described thus: positive allosteric modulators of mouse TRPC4, confirmation, cell-based, second round, Fluo-4, HEK293 TRPC4beta/mu-opioid, 1 µM (AID 2554;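 active = primary screen hit whose fluorescence ratio, in both repeats, exceeds the weak agonist control mean by 3 SD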). The conditions noted are these: DAMGO EC20, Fluo-4 calcium flux, at 1 µM; active compounds read high. A general note: A change in cytosolic calcium serves as a functional read-out for many receptors and channels.

Assay [4] deals with TRPC4 beta (transient receptor potential cation channel C4), mouse. Put plainly: positive allosteric modulators of mouse TRPC4, confirmation, cell-based, Fluo-4, HEK293 TRPC4beta/mu-opioid (AID 2555;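 active = primary screen hit whose calcium fluorescence ratio, in both repeats, exceeds the weak agonist control mean by 3 SD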). The following applies: DAMGO EC20, Fluo-4 calcium flux, at 10 µM; active compounds read high.
Assay [5] addresses Short transient receptor potential channel 4 (Mus musculus) (UniProt Q9QUQ5). The assay can be described thus: inhibitors of mouse TRPC4 channel, confirmation, cell-based, Fluo4, HEK293 TRPC4beta/mu-opioid (AID 2636;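 active = calcium signal cut by more than 3 SD below the full-agonist control yet still positive, in both repeats and the earlier primary screen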). The following applies: DAMGO, Fluo4 calcium flux, at 10 µM; active compounds read high.
Assay [6] shares this target. Put plainly: inhibitors of mouse TRPC4 channel, confirmation, cell-based, second round, Fluo4, HEK293 TRPC4beta/mu-opioid, 1 µM (AID 2637;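 active = calcium signal ratio cut to more than 3 SD under the fully stimulated control mean yet still positive, in both repeats and the primary screen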). The conditions noted are these: Fluo4 calcium flux, DAMGO, at 1 µM; active compounds read high.
The target is the same in assay [7]. The assay can be described thus: mouse TRPC4 channel activators, dose response, cell-based, HEK293 TRPC4/mu-opioid, Fluo-4 calcium (AID 434937;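 active = primary screen activator hit with a dose response curve and TRPC4 channel activation at any tested dose; inactive = no activation, no dose response, or not a primary hit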). The following applies: HEK293 TRPC4 cells, Fluo-4 calcium fluorescence ratio; series mostly up to 20 µM.
Assay [8] has the same target. The assay can be described thus: TRPC4 positive allosteric modulators, dose response, cell-based, HEK293 TRPC4/mu-opioid, Fluo-4 calcium, EC20 DAMGO (AID 434941;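 active = earlier screen potentiator hit that boosts the TRPC4 ion channel at some dose, with a dose response; inactive = no potentiation, no dose response, or not a prior hit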;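 note: calcium entry triggered by an EC20 dose of DAMGO at the co-expressed mu-opioid receptor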). The following applies: HEK293 TRPC4/mu-opioid cells, Fluo-4 calcium fluorescence; series mostly up to 20 µM.
Assay [9] shares this target. Put plainly: mouse TRPC4 channel inhibitors, dose response, cell-based, HEK293 TRPC4/mu-opioid, Fluo-4 calcium (AID 434942;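 active = primary screen inhibitor hit that blocks the TRPC4 channel at some tested dose, yielding a dose curve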). The conditions noted are these: HEK293 TRPC4/mu-opioid cells, DAMGO-evoked Fluo-4 calcium ratio; series mostly up to 20 µM.
Assay [10] addresses Short transient receptor potential channel 6 (Mus musculus) (UniProt Q61143). Put plainly: inhibition of mouse TRPC6 channel, confirmation, selectivity assay for TRPC4 inhibitor project, cell-based, HEK293, membrane potential dye, duplicate (AID 434948;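 active = active in primary screen and both duplicates, each dropping signal beyond three positive-control SD with fluorescence still positive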). The following applies: HEK293 TRPC6, membrane potential dye fluorescence, at 10 µM, stimulated with maximal-effect acetylcholine; active compounds read high.

Assay [11] shares this target. Put plainly: activation of mouse TRPC6 channel, confirmation, selectivity assay for TRPC4 activator project, cell-based, HEK293, membrane potential dye, duplicate (AID 434950;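 active = membrane potential signal rise above negative control mean plus 3 SD in both duplicates, also active in the earlier TRPC4 screen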). The conditions noted are these: HEK293 TRPC6, membrane potential fluorescence, at 10 µM; active compounds read high.
For assay [12] the target is unchanged. The assay can be described thus: TRPC6 potentiation by TRPC4 potentiator hits, confirmation, selectivity assay for TRPC4 potentiator project, HEK293 cells, membrane potential dye, duplicate (AID 434952;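 active = compound raising the membrane signal above positive-control mean plus 3 SD in both repeats, and a primary screen hit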). The conditions noted are these: HEK293 TRPC6, membrane potential dye fluorescence, at 10 µM, maximal acetylcholine added after compound; active compounds read high.

Assay [13] addresses Short transient receptor potential channel 4 (Mus musculus) (UniProt Q9QUQ5). The assay can be described thus: calcium flux activators in TRPC4/5HT1a cells, counter-screen for TRPC4 activator project, cell-based, second counter screen, HEK293 TRPC4/5HT1a, Fluo-4 (AID 434977;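 active = calcium signal rise above buffer-control mean plus 5 SD in both duplicates, and also a hit in the primary screen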). The following applies: Fluo-4 calcium flux, at 10 µM; active compounds read high.
Assay [14] is described as follows: calcium flux inhibitors in TRPC4/5HT1a cells, confirmation, counter-screen for TRPC4 inhibitor project, cell-based, second counter screen, HEK293 TRPC4/5HT1a, Fluo-4 (AID 434978;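 active = primary screen active whose calcium signal fell more than 3 SD beyond the full-serotonin control mean in both duplicate plates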;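 for outcome: serotonin given first at submaximal then at maximal dose after compound preincubation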). The conditions noted are these: Fluo-4 calcium flux, at 10 µM, serotonin added to trigger calcium flux; active compounds read high.
Assay [15] has as its system TRPC4 (mouse), co-expressed with 5HT1a in HEK293. The assay can be described thus: calcium flux potentiators in TRPC4/5HT1a cells, confirmation, counter-screen for TRPC4 potentiator project, cell-based, second counter screen, HEK293 TRPC4/5HT1a, Fluo-4 (AID 434979;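 active = signal rise over 3 SD above mean of control wells given weak agonist, in both repeats and first screen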). The conditions noted are these: Fluo-4 calcium flux, at 10 µM, serotonin added at its EC20 dose; active compounds read high.

The nature of assay [16]: calcium flux activation in mu-opioid HEK293 cells, confirmation, counter-screen for TRPC4 activator project, cell-based, HEK293 mu-opioid receptor line (AID 449723;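 active = hit in primary screen, with calcium signal over 5 SD above buffer well mean in both duplicates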;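 note: counter screen cells carry the mu-opioid receptor alone and lack TRPC4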). The conditions noted are these: Fluo-4 calcium fluorescence, at 10 µM; active compounds read high.
The nature of assay [17]: calcium flux enhancement in mu-opioid HEK293 cells, confirmation, counter-screen for TRPC4 allosteric potentiator project, cell-based, HEK293 mu-opioid receptor line (AID 449724;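 active = calcium signal rise more than 3 SD above the low-dose agonist control mean, in both duplicate plates and the primary screen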;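 note: HEK293 cells carrying mu-opioid receptor only with no TRPC4 channel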). The conditions noted are these: Fluo-4 calcium flux, at 10 µM, compound added before EC20 DAMGO stimulus; active compounds read high.

Sequence of Short transient receptor potential channel 6 (Mus musculus) (Q61143 whole entry, looked up): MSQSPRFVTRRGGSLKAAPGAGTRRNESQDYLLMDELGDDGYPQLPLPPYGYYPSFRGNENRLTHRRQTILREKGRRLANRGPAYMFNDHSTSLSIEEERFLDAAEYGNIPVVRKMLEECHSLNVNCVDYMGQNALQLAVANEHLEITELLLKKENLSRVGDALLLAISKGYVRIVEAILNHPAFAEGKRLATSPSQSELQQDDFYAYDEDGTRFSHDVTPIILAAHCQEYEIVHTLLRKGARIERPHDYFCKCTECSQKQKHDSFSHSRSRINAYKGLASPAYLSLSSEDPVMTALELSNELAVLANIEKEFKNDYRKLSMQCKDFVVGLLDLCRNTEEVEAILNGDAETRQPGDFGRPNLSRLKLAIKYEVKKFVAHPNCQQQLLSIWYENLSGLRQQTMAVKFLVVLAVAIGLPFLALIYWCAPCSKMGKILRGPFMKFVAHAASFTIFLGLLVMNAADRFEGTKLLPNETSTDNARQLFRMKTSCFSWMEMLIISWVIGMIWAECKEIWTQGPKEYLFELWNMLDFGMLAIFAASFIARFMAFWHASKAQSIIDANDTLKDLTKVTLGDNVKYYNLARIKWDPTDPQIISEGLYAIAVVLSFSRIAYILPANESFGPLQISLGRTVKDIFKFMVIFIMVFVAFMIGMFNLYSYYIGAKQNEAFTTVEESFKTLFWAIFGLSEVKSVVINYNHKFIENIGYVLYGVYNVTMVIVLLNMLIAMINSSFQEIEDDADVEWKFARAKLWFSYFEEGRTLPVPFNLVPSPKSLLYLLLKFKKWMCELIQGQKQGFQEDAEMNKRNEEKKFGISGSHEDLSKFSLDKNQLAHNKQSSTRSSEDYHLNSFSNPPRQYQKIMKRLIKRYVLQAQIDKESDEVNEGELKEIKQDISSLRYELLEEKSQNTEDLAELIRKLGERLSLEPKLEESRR
Sequence of Short transient receptor potential channel 4 (Mus musculus) (Q9QUQ5 whole entry, looked up): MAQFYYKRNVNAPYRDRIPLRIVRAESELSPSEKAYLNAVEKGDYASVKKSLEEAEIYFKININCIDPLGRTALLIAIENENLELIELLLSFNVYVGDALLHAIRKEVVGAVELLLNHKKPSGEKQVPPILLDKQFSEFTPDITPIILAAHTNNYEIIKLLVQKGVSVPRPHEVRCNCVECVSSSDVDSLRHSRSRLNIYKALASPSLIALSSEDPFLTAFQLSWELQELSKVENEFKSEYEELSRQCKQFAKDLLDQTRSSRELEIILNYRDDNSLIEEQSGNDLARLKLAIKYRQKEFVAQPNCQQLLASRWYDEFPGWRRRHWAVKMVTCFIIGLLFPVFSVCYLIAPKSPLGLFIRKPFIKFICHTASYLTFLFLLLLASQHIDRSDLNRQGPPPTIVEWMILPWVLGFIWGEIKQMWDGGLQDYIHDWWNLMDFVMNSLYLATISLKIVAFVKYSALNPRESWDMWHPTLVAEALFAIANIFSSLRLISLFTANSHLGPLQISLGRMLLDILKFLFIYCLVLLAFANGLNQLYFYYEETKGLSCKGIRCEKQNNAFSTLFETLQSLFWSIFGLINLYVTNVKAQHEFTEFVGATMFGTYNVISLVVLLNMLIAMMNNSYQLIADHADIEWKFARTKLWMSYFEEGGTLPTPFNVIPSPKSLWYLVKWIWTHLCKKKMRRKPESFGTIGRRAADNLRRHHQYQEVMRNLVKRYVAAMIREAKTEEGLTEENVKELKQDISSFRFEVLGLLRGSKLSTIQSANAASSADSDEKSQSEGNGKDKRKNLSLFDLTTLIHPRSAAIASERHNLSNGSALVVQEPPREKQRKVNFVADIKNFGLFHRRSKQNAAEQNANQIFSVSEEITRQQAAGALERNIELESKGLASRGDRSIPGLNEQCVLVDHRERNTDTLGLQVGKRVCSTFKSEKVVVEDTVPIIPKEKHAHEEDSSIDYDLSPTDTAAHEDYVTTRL

On to `CCOc1cccc(CN2CCCC(C(=O)c3cccc(C(F)(F)F)c3)C2)c1O` (stereo not drawn), for which the outcome in [1], in assay [2], in [3], in assay [4], in assay [6] and in assay [7] was inactive. The outcome in assay [8], in [9], in assay [10], in assay [11], in assay [12] and in assay [13] was inactive. Also, the outcome in [15], in assay [16] and in assay [17] was inactive. Further, the inhibition was 77% (active) in assay [5] and 42.2% (active) in [14].

For the molecule `Cc1ccc(C(C)C)c(OCCCCN2CCNCC2)c1`, the outcome in [1], in [2], in assay [4], in [5], in assay [6] and in assay [7] was inactive. The result in assay [8], in assay [9], in assay [10], in [11], in assay [12] and in assay [13] was inactive. Further, the outcome in assay [14], in [16] and in assay [17] was inactive. The values for the potentiation in assay [3] and in [15] were 11% (active) and 23.8% (active), respectively.

With `Cc1ccc(NC(=O)c2cc(N3C(=O)C=CC3=O)ccc2N2CCOCC2)cc1Cl`, the result in [1], in [2], in assay [3], in [4], in assay [5] and in assay [6] was inactive. Besides, the result in assay [7], in [8], in assay [9], in assay [10], in assay [11] and in assay [12] was inactive. The result in [13], in assay [14], in [15], in assay [16] and in assay [17] was inactive.

For the molecule `CC(C)Cn1c(O)c(N=NC(=O)c2cccc(S(=O)(=O)N3CCCCC3)c2)c2ccccc21`, the outcome in [1], in assay [2], in assay [3], in assay [5], in assay [6] and in [7] was inactive. The outcome in assay [8], in assay [9], in assay [10], in assay [11], in assay [12] and in assay [13] was inactive. Further, the outcome in assay [14], in assay [15], in assay [16] and in assay [17] was inactive. The potentiation in assay [4] is 15% (active).

As for `CSc1ccc2nnc(-c3cccc(F)c3)n2n1`, the outcome in assay [1], in [2], in assay [3], in assay [5], in assay [6] and in assay [7] was inactive. In addition, the outcome in assay [8], in assay [9], in assay [10], in assay [11], in assay [12] and in [13] was inactive. Moreover, the result in assay [14], in assay [16] and in [17] was inactive. The potentiation is 43% (active) in [4] and 26.8% (active) in assay [15].

For `O=C(c1ccncc1)N1c2ccccc2Sc2ccccc21`, the result in assay [1], in assay [2], in assay [3], in assay [4], in assay [5] and in assay [6] was inactive. Moreover, the outcome in assay [7], in [8], in [9], in assay [10], in assay [11] and in assay [12] was inactive. In addition, the outcome in assay [13], in assay [14], in assay [15], in [16] and in assay [17] was inactive.

`Cc1ccsc1C(=O)OCC(=O)NCCNC(=O)COC(=O)c1sccc1C`: the result in assay [1], in assay [2], in [3], in assay [4], in assay [5] and in [6] was inactive. In addition, the outcome in [7], in [8], in [9], in assay [10], in assay [11] and in assay [12] was inactive. In addition, the outcome in assay [13], in assay [14], in assay [15], in assay [16] and in assay [17] was inactive.

As for `Cc1ccc(C)c(OCCCCN2CCNCC2)c1C`, the outcome in assay [1], in assay [2], in [3], in assay [5], in assay [6] and in assay [7] was inactive. Further, the outcome in assay [8], in assay [9], in assay [10], in assay [11], in assay [12] and in assay [13] was inactive. Moreover, the result in [14], in [16] and in [17] was inactive. Also, the potentiation in assay [4] is 9% (active); in [15], 29.4% (active).

Regarding `O/N=C/c1cn(-c2ccccc2)nc1-c1ccc2c(c1)OCCO2`, the outcome in assay [1], in assay [2], in [3], in [5], in [6] and in [7] was inactive. In addition, the result in assay [8], in assay [9], in [10], in assay [11], in assay [12] and in [13] was inactive. The outcome in assay [14], in assay [16] and in [17] was inactive. The potentiation in assay [4] is 16% (active); in assay [15] it was 29.3% (active).

Regarding `NS(=O)(=O)c1ccc(NN=C2CCN(Cc3ccccc3)CC2)c([N+](=O)[O-])c1`, the result in assay [1], in assay [2], in assay [3], in assay [4], in assay [5] and in assay [6] was inactive. For the same molecule, the outcome in [7], in [8], in assay [9], in assay [10], in assay [11] and in [12] was inactive. Moreover, the outcome in assay [13], in [14], in [16] and in assay [17] was inactive. The potentiation in [15] is 16.3% (active).

Take `CCOC(=O)C1C(=O)C=C(c2ccc(C)cc2)CC1c1cccc([N+](=O)[O-])c1` (stereo not drawn): the result in assay [1], in [2], in assay [3], in assay [5], in assay [6] and in assay [7] was inactive. The result in assay [8], in assay [9], in assay [10], in assay [11], in assay [12] and in assay [13] was inactive. The result in [14], in assay [16] and in [17] was inactive. In addition, the values for the potentiation in assay [4] and in [15] were 46% (active) and 38.9% (active), respectively.

For `COc1ccc(-n2cc(CNCc3cccnc3)c(-c3cccc(F)c3)n2)cc1`, the activation in [1] was 84% (active). In addition, the result in assay [2], in assay [3], in assay [4], in assay [5], in [6] and in assay [7] was inactive. The result in assay [8], in [9], in assay [10], in assay [11], in assay [12] and in assay [13] was inactive. The outcome in assay [14], in [15], in assay [16] and in assay [17] was inactive.

Consider `O=C(NN/C(=N/S(=O)(=O)c1ccc(Cl)cc1)c1ccccc1)c1cccc(Cl)c1`, for which the result in assay [1], in assay [2], in [3], in assay [4], in [6] and in assay [7] was inactive. Also, the result in assay [8], in [9], in assay [10], in assay [11], in assay [12] and in [13] was inactive. In addition, the result in assay [14], in [15], in assay [16] and in [17] was inactive. Moreover, in [5], the inhibition is 70% (active).

For the molecule `Cn1c(=O)c2c(nc(CN3CCc4ccccc4C3)n2Cc2ccccc2)n(C)c1=O`, the result in assay [1], in assay [2], in [4], in [5], in assay [6] and in assay [7] was inactive. The outcome in assay [8], in assay [9], in [10], in assay [11], in [12] and in [13] was inactive. The result in [14], in [16] and in assay [17] was inactive. Besides, the potentiation was 40% (active) in [3] and 97.6% (active) in assay [15].

One may read the inhibition as the change of the read-out against control, counted positive when it falls.
